# Experimental data: PubChem BioAssay AID504462 (Sanford-Burnham Center for Chemical Genomics, 2011)
# In all, about 340,000 compounds went through this assay and about 1,700 (0.5%) were called active. Rule as the data show it: active = inhibition above about 40%; inactive = the rest. The sample as a whole holds a higher share of actives than the screen did.
# Target: Cysteine protease ATG4B (Homo sapiens) (UniProt Q9Y4P1)
# Assay: ATG4B protease inhibitors, primary screen, biochemical, fluorescence, uHTS (AID 504462)
# Conditions: ATG4B cleavage of LC3-PLA2, NBD-HPC fluorescence, 1 h; at 8.33 µM; active compounds read high
# Chain of Cysteine protease ATG4B (Homo sapiens) (Q9Y4P1 whole entry, looked up): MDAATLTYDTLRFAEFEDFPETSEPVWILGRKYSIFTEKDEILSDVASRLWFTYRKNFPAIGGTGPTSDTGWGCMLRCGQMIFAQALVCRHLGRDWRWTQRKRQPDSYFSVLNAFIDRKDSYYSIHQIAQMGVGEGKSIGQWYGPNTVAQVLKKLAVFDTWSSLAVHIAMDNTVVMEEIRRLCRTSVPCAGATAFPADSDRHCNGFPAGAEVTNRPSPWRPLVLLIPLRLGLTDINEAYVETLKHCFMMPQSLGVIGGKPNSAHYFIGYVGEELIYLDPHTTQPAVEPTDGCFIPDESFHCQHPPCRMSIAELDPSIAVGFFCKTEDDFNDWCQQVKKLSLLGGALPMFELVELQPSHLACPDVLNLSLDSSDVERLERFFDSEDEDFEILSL
row,Compound,inhibition
1,COc1ccc(C(=O)NC(C)Cn2nc(C)cc2C)cc1OC1CCN(C(C)=O)CC1 (configuration not stated),3.85% (inactive)
2,Cc1ccc(N(CC(=O)Nc2cc(C)cc(C)c2)S(=O)(=O)c2cccc3nonc23)cc1,12.5% (inactive)
3,CC1CCN(Cc2nc3c(c(=O)n(C)c(=O)n3C)n2CCc2ccccc2)CC1,-1.37% (inactive)
4,CC(=O)Nc1ccc(NC(=O)CSc2nnnn2-c2ccccc2F)cc1,2.29% (inactive)
5,Cc1nc([N+](=O)[O-])nn1C12CC3CC(CC(Br)(C3)C1)C2,2.28% (inactive)
6,COc1ccccc1Oc1ccc(N/C=C2/CCCC2=O)cc1,1.94% (inactive)
7,ClC1(Cl)CC1CSc1ncn[nH]1 (configuration not stated),-3.17% (inactive)
8,CCc1ccc(-n2c(SCc3cc(=O)n4cc(Br)ccc4n3)nc3[nH]ncc3c2=O)cc1,-11.3% (inactive)
9,O=C(C1CC1)N1CCN=C1SCc1ccc(Cl)cc1,-5.2% (inactive)
10,Cc1ccc(-n2c(SCC(=O)N/N=C/C=C/c3ccccc3[N+](=O)[O-])nc3ccccc3c2=O)cc1,54.4% (active)
11,CCc1ccc2c(c1)C(c1ccc([N+](=O)[O-])cc1)=NNC(c1ccccc1)=N2,61% (active)
12,Cc1cc(N(C)C)cc(C)[n+]1[O-],1% (inactive)
13,NC(=O)C1CCN(C(=O)c2ccc(F)c(S(=O)(=O)N3CCOCC3)c2)CC1,0.71% (inactive)
14,Cc1cccc(CC(=O)Nc2c3c(nn2-c2cccc(Cl)c2)CS(=O)C3)c1 (configuration not stated),-6.51% (inactive)
15,Cc1cccc(NC(=S)Nc2ccc(Cl)c(Cl)c2)c1,41.4% (active)
16,S=C(NCCc1ccccc1)NCc1ccccc1Cl,48.6% (active)
17,CCOC(=O)N1CCC(NC(=O)Cn2cc3c(n2)CCCCC3)CC1,-3.87% (inactive)
18,CCN1CCCC1CNC(=O)Cn1cnc2ccc(S(=O)(=O)N3CCC(C)CC3)cc2c1=O (configuration not stated),-2.67% (inactive)
19,CCc1c(O)cc2n(c1=O)-c1ccccc1C2(C)C,-8.25% (inactive)
20,Cc1cccc(C)c1N1CCN(S(=O)(=O)N2CCCCC2)CC1,54.5% (active)
21,Cc1ccc(C)c(NC(=O)C(c2ccccc2)N2CCN(CC(=O)NC3CC3)CC2)c1 (configuration not stated),8.15% (inactive)
22,CC1(C)C/C(=N/Nc2ccc([N+](=O)[O-])cc2[N+](=O)[O-])C(C)(C)O1,0.43% (inactive)
23,COc1nc(NC2CCCCC2)nc(N2CCCCCC2)n1,15.7% (inactive)

row,Compound,inhibition
1,Fc1cccc(Cl)c1CSc1ccc(-c2ccco2)nn1,41.7% (active)
2,Cc1cccc(N2O[C@H]3C=CC2CCCC3)n1,-2.38% (inactive)
3,C=CCOC(=O)c1ccccc1C(=O)OCC=C,-32.7% (inactive)
4,Cc1cc(NC(=O)c2ccco2)c(=O)n(Cc2c(F)cccc2Cl)c1,4.88% (inactive)
5,COc1ccc(/C=C2/SC(=O)N(CCCCCC(=O)Nc3ccccc3C(=O)O)C2=S)cc1,55.6% (active)
6,COc1ccc(N(CC(=O)Nc2ccc(C)cc2C)S(=O)(=O)c2ccccc2[N+](=O)[O-])c(OC)c1,-12.7% (inactive)
7,COc1cc(OC)cc(C(=O)Nc2ccc(-c3nc4ccccc4o3)c(O)c2)c1,1% (inactive)
8,Cc1ccccc1/C=C\c1nc(O)c([N+](=O)[O-])c(=O)[nH]1,4.7% (inactive)
9,CC1(OC(=O)C2CCCC2)C(=O)C=C2C=C(c3ccc(C#N)cc3)OC=C2C1=O (configuration not stated),45.7% (active)
10,O=C(c1cc(-c2cccc(O)c2)on1)N1CCc2ccccc2C1,35.8% (inactive)
11,O=C(CCN1CCN(c2ccccc2)CC1)NNC(=S)Nc1ccccc1,-1.44% (inactive)
12,FC(F)(F)c1cccc(N/N=C/c2ccccc2)c1,-3.29% (inactive)
13,COCC(C)n1c(SCC(=O)NC2CCCCC2C)nc2ccccc2c1=O (configuration not stated),-0.82% (inactive)
14,CN(C)c1cc(N)c2ccccc2n1 (tested in a mixture with another compound),-6.07% (inactive)
15,CCOc1ccccc1Nc1ccc(C(=O)O)cc1[N+](=O)[O-],-16.2% (inactive)
16,O=C(Nc1cccc(Cl)c1N1CCOCC1)c1ccc2c(c1)OCCO2,33.9% (inactive)
17,CCn1c2c(c3ccc(OC)cc31)CCCC2=O,-3.83% (inactive)
18,CC(=O)c1c(C)n(-c2ccc(N(C)C)cc2)c2ccc(OCC(N)=O)cc12,82.1% (active)
19,Cc1ccc(-c2cc(C(=O)N3CCc4ccccc4C3)no2)cc1,40% (active)
20,CCn1c(Cc2ccc(OC)cc2)nnc1SCC(=O)Nc1ccc(N2CCOCC2)cc1,-5.02% (inactive)
21,O=C(CSc1ncnc2c1oc1ccccc12)NC1CCCC1,-1.46% (inactive)
22,FC(F)(F)Oc1ccc(NC(=S)NCc2ccccc2)cc1,40.2% (active)
23,O=C(CNC(=O)[C@@H]1Cc2ccccc2CN1)NC1CCCCC1,-3.14% (inactive)

row,Compound,inhibition
1,Cc1ccc(Oc2cc(NC(=O)CCCn3nc(C)c([N+](=O)[O-])c3C)cc([N+](=O)[O-])c2)cc1,62% (active)
2,Cc1ccc(NC(=S)NCCc2ccc(Cl)cc2)c(C)c1,5.82% (inactive)
3,Cc1nc2ccccc2c(C)c1C(=O)c1ccc(F)cc1,-2.83% (inactive)
4,CCN1CCN(c2c(Cl)cccc2NC(=O)c2ccc(Br)o2)CC1,56.4% (active)
5,COc1ccc(C(=O)CC(=O)c2ccc(C)cc2)c(O)c1,1.97% (inactive)
6,Cc1cccc(C=CC(=O)c2ccc(Cl)cc2)c1,-4.71% (inactive)
7,NC(=O)Cc1ccc2sc(-c3ccccc3)nc2c1,71.4% (active)
8,Cn1c(SCC(=O)N/N=C/c2ccc(O)c(O)c2)nc2ccccc21,-12.3% (inactive)
9,CC12c3ccccc3C(c3ccccc31)C1C(=O)N(Cc3cccnc3)C(=O)C12 (configuration not stated),-4.51% (inactive)
10,CC(Oc1ccc(F)cc1)C(=O)Nc1cc(S(=O)(=O)N2CCOCC2)ccc1N1CCN(C)CC1 (configuration not stated),-5.35% (inactive)
11,COc1ccc(C)cc1N(C)C(=O)c1coc(=O)c2ccccc12,-10% (inactive)
12,CC(=O)c1cc(-c2ccccc2)n(CCC(=O)NC2CCCCCC2)c1C,-4.01% (inactive)
13,CCCc1nc2sc3c(c2c(=O)n1NC(=O)CCCl)CCCC3,10.3% (inactive)
14,Cc1c(NC(=O)CCCOc2ccccc2)cccc1[N+](=O)[O-],-6.83% (inactive)
15,Cc1nn(CC(=O)Nc2ccc(N(C)C)cc2)c(C)c1[N+](=O)[O-],-1.82% (inactive)
16,CCCN(CCC)CCCNC(=O)CNC(=O)c1nn(-c2ccc(OC)cc2)c(=O)c2ccccc12,7.71% (inactive)
17,CCN(CC)S(=O)(=O)c1ccc(N(C)Cc2ccc(C(F)(F)F)cc2)nc1,-7.77% (inactive)
18,CC(C)(CNC(=O)c1cc(=O)[nH]c2ccccc12)N1CCOCC1,-6.8% (inactive)
19,COc1cccc(CNc2nc(C(F)(F)F)nc3ccccc23)c1,49% (active)
20,Cc1ccc(/C=C/C(=O)O)cc1S(=O)(=O)N1CCC(Cc2ccccc2)CC1,3.43% (inactive)
21,O=C(c1cccs1)N1CCN(Cc2ccc3c(c2)OCO3)CC1,-7.13% (inactive)
22,COc1ccc2c(c1)C(c1cccs1)=NNC(c1cccnc1)=N2,0.69% (inactive)
23,O=C(COC(=O)Cn1[nH]c(=O)c2ccccc2c1=O)Nc1c(Cl)cccc1C(F)(F)F,1.19% (inactive)

row,Compound,inhibition
1,O=C(C(=O)N1CCc2ccccc2C1)c1c[nH]c2ccccc12,67% (active)
2,CCN(C[C@H]1N[C@@](CC)(C(=O)OC)[C@H]2C(=O)N(Cc3ccccc3)C(=O)[C@@H]12)S(=O)(=O)c1ccc(C(F)(F)F)cc1,1.74% (inactive)
3,Cc1onc(C(=O)NCc2ccc(F)cc2)c1[N+](=O)[O-],1.98% (inactive)
4,NS(=O)(=O)c1ccc(CCNc2nc(C(F)(F)F)nc3ccccc23)cc1,-2.12% (inactive)
5,O=C(CNC(=O)c1ccc(Br)o1)NCC1CCCO1 (configuration not stated),-6.66% (inactive)
6,CCN1C(=O)/C(=C\N2CCN(c3cccc(Cl)c3)CC2)SC1=S,1.01% (inactive)
7,CCc1ccccc1NC(=S)Nc1cc(OC)c(NC(=O)C(C)C)cc1OC,3.4% (inactive)
8,Cc1cccc(C(=O)N2CCN(S(=O)(=O)N3CCCCC3)CC2)c1,0.43% (inactive)
9,O=C(CC1C(=O)NCCN1CC(c1ccccc1)c1ccccc1)NCC1CCOCC1 (configuration not stated),5.98% (inactive)
10,O=C(Nc1cccc(F)c1)NC1CCCc2ccccc21 (configuration not stated),72.2% (active)
11,O=C(Nc1cccn(Cc2ccccc2Cl)c1=O)NC1CCCCC1,-3.28% (inactive)
12,CCC(C)c1ccc(NC(=S)NCc2ccccn2)cc1 (configuration not stated),2.58% (inactive)
13,NC(=O)c1ccc(Nc2ccc3c(c2)CCC3)c([N+](=O)[O-])c1,29.8% (inactive)
14,Cc1ccc(S(=O)(=O)N(C)CC(=O)NCC(c2ccc(F)cc2)N2CCOCC2)cc1 (configuration not stated),-5.42% (inactive)
15,CCOC(=O)c1[nH]c2ccccc2c1N=C(C)N(CC)CC,-9.79% (inactive)
16,Cn1c(SCc2c(F)cccc2Cl)nnc1-c1cnccn1,-6.8% (inactive)
17,Cc1ccccc1OCc1nnc(SCC(=O)N2c3ccccc3Sc3ccc(Cl)cc32)o1,-8.7% (inactive)
18,CC(=O)c1ccc(S(=O)(=O)NCc2nnnn2-c2ccccc2)cc1,-3.36% (inactive)
19,CCOC(=O)c1c(-c2ccccc2)oc2cc(Br)c(O)cc12,-6.47% (inactive)
20,CN(c1ccccc1)S(=O)(=O)c1cccc(NC(=O)Cc2ccc(Cl)cc2)c1,-14.9% (inactive)
21,CCc1ccc(N(CC(=O)Nc2sc3c(c2C(=O)OC)CCCC3)S(C)(=O)=O)cc1,-5.39% (inactive)
22,COc1ccc(C)cc1S(=O)(=O)N(CC(=O)Nc1cccc([N+](=O)[O-])c1)c1ccc(C)cc1,88.8% (active)
23,CCSC(C)CC1C/C(=N/O)c2c(C)noc2C1 (configuration not stated),-1.06% (inactive)
